Assay [1] deals with PRMT1 (protein arginine N-methyltransferase 1). Briefly: small molecules binding arginine methyltransferase PRMT1 – biochemical, small-molecule microarray, 635 nm fluorescence, primary screen (AID 1088).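 Also: binding of Prmt1 protein to compounds spotted on small-molecule microarray slides.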 As to conditions: higher = more signal.
Assay [2] in a line: growth effects on S. cerevisiae YJM789 – YJM789 clinical isolate, OD600, 24 h, basal, primary screen (AID 1089).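 Also: growth of clinical yeast isolate S. cerevisiae YJM 789 seeded 1000 cells per well; test concentration not given here.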 Particulars: higher = more signal, called active from +8 up or from −8 down.
Assay [3] can be described thus: S. pombe growth modifiers, basal conditions – strain 972, OD600, 24 h, no modulator, primary screen (AID 1090).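 Also: basal condition with compound alone and no growth modifier present; test concentration not given here.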 Particulars: S. pombe 972 growth, higher = more signal, called active from +8 up or from −8 down.
Assay [4] in a line: budding yeast growth modifiers under rapamycin – strain BY4716, OD600, 96 h, primary screen (AID 1091). Also: test concentration not given here. Particulars: S. cerevisiae BY4716 + rapamycin, higher = more signal, called active from +8 up or from −8 down.
In assay [5] the target is Torsin-1A-interacting protein 2 (Homo sapiens) (UniProt Q8NFQ8). In words: small molecules binding lysate-expressed LULL1 – cell lysate, human LULL1 lysate, 635/667 nm fluorescence, primary screen (AID 1092).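 Also: probe is lysate of COS7 cells overexpressing human LULL1; score merges per-feature 667 nm fluorescence with signal-to-noise.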 As to conditions: small-molecule microarray, hLULL1 lysate binding, 635 nm fluorescence; higher = more signal.
A short description of assay [6]: optical density change of DRC41 E. coli – strain DRC41, OD650, 24 h, E. coli filamentation project, primary screen (AID 1093).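 Also: MC1000 strain lacking acrAB efflux and sulA so SOS filamentation is blocked; test concentration not given here.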 As to conditions: E. coli DRC41 growth, higher = more signal, called active from +8 up or from −8 down.
Assay [7] is described as follows: probe aLefty2 binding to arrayed compounds – biochemical, biotinylated probe, 635/667 nm fluorescence, primary screen (AID 1094).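 Also: score merges spot fluorescence near 667 nm with spot signal-to-noise ratio.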 Particulars: small-molecule microarray, higher = more signal.
In assay [8] the test system is Noggin (protein binding on small-molecule microarray). Briefly: small molecules binding Noggin protein – biochemical, 635/667 nm fluorescence, primary screen (AID 1095).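 Also: score merges 667 nm feature fluorescence with signal to noise over triplicate slides.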 Particulars: 635 nm fluorescence, higher = more signal.
Assay [9] concerns the target Neurogenic locus notch homolog protein 3 (Homo sapiens) (UniProt Q9UM47). Briefly: small molecules binding NOTCH3 protein – biochemical, 635/667 nm fluorescence, primary screen (AID 1096). Particulars: small-molecule microarray, 635 nm fluorescence, higher = more signal.
Assay [10] is described as follows: probe aEGFR binding to arrayed compounds – biochemical, biotinylated probe, 635/667 nm fluorescence, primary screen (AID 1097).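 Also: probe is a biotinylated anti-EGFR antibody binding compounds printed on slides; score combines fluorescence near 667 nm and signal to noise of each spot.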 As to conditions: small-molecule microarray, higher = more signal.

Calls of active or inactive are those of the source.

Chain of Neurogenic locus notch homolog protein 3 (Homo sapiens) (Q9UM47 whole entry, looked up): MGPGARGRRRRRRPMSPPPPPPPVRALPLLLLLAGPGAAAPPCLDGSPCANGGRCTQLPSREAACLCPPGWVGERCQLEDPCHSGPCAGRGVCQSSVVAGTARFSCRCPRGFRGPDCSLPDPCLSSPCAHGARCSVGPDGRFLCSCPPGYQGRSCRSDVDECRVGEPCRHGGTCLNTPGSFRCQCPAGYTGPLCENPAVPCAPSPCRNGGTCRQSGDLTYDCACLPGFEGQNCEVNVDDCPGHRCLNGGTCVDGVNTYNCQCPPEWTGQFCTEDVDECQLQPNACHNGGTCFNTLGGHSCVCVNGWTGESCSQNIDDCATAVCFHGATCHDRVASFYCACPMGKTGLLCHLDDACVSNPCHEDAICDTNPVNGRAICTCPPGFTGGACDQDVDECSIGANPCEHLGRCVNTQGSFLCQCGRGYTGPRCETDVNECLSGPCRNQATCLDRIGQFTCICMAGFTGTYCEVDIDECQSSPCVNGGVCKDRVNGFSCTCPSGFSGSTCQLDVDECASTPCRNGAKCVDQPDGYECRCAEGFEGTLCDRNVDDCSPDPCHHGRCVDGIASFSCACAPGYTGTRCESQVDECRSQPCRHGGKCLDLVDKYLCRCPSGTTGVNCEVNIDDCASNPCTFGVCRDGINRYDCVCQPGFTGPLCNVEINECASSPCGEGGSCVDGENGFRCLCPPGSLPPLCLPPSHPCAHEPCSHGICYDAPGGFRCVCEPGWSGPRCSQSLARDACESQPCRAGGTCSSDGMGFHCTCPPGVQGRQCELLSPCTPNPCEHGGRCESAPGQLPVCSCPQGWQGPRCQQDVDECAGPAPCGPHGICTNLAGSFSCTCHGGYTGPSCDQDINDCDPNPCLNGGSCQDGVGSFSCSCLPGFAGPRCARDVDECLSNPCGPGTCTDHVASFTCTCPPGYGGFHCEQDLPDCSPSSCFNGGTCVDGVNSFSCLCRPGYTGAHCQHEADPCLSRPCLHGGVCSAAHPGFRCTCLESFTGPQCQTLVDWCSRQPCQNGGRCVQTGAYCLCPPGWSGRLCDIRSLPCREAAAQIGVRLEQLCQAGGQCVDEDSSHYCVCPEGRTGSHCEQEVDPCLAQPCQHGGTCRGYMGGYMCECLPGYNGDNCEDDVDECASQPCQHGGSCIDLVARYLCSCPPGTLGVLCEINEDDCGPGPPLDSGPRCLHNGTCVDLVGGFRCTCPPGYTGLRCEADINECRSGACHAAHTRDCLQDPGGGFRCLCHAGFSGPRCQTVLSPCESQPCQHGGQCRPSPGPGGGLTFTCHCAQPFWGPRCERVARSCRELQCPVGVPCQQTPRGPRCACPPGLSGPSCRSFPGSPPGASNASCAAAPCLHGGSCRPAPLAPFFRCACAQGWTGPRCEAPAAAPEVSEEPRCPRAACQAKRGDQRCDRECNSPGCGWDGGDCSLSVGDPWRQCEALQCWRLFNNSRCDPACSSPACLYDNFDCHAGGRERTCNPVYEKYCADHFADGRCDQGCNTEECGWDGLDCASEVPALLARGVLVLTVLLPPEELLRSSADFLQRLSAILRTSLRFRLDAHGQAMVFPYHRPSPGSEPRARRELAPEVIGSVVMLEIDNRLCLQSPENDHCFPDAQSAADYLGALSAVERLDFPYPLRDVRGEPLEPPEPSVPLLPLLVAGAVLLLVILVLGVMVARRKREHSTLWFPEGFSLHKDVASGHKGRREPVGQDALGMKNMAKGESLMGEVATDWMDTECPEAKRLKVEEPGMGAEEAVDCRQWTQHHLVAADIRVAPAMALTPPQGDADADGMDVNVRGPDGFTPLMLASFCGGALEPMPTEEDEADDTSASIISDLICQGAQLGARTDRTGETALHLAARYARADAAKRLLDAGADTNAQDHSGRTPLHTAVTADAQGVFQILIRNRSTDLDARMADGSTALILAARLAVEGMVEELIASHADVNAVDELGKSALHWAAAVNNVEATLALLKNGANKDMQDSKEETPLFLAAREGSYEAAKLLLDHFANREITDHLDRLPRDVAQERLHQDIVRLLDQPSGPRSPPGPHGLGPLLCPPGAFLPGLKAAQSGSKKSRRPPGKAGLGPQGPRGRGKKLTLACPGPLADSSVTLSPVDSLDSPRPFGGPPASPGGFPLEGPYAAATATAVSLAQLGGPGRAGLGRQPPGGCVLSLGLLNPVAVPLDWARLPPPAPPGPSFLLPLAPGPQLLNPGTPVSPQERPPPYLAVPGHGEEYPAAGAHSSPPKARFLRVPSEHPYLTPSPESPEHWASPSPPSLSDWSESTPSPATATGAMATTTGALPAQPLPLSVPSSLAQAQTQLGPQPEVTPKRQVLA
Chain of Torsin-1A-interacting protein 2 (Homo sapiens) (Q8NFQ8 whole entry, looked up): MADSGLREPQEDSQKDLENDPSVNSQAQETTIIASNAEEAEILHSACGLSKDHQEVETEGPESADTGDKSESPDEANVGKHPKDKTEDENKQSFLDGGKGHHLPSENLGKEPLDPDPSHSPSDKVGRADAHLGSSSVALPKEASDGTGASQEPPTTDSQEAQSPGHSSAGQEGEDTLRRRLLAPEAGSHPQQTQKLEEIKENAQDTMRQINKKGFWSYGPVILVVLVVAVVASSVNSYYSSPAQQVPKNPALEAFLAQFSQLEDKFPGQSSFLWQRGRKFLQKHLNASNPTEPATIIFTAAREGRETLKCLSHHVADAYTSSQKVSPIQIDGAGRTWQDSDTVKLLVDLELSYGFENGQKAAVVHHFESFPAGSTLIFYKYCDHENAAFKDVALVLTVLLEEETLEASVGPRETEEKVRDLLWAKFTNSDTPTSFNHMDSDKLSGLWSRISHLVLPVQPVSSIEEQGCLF

Turning to `CCN(CC)c1ccc(N2CC=CC34O[C@@H]5/C=C\CCC(C)OC(=O)C5[C@H]3C(=O)N(CCCO)[C@@H]4C2=O)cc1` (stereo not given in full), the composite z-score in assay [1] is -1; in assay [5] it was 0.964; in assay [7] it was -0.143; in assay [8] it was -0.686; in [9], -0.397; in assay [10], -0.27. In addition, the z-score in [2] was 0.664 (inactive); in [3], -0.0895 (inactive); in assay [4], 0.928 (inactive); in assay [6], 0.0591 (inactive).
Regarding `O=C1C[C@@H](O)[C@@H](O)[C@@H]2[C@@H]3C(=O)N(c4cccc(Oc5ccccc5)c4)C(=O)[C@@H]3CC[C@@H]12`, the composite z-score is 0.766 in assay [1]; 1.42 in assay [5]; -0.177 in assay [7]; 0.468 in [8]; 1.09 in assay [9]; 0.126 in assay [10]. The z-score was -0.336 (inactive) in assay [2], -0.444 (inactive) in assay [3], -0.622 (inactive) in [4] and 0.185 (inactive) in assay [6].
For the compound `O=C1[C@H]2[C@H]3[C@H](O)[C@H](O)CC(=NOCc4ccccc4)[C@H]3CC[C@H]2C(=O)N1c1ccc(F)cc1F`, the composite z-score was -0.129 in [1]; -0.089 in assay [5]; -0.373 in assay [7]; -0.153 in assay [8]; -0.367 in [9]; -0.0936 in assay [10]. Further, the z-score in [2] is -1.3 (inactive); in assay [3] it was -0.128 (inactive); in assay [4] it was -0.982 (inactive); in assay [6] it was 0.358 (inactive).
Consider `CCCC[C@@H](O)C1=C(C)C[C@H]2C(=O)N(Cc3ccccc3)C(=O)[C@H]2[C@H]1CO`, for which the composite z-score in assay [1] is 0.18; in assay [5], -0.463; in assay [7] it was -0.0998; in assay [8] it was 0.283; in assay [9] it was 0.15; in [10] it was -0.159. Besides, the z-score in assay [2] is -0.812 (inactive); in assay [3] it was -2.19 (inactive); in assay [4], 0.0211 (inactive); in assay [6] it was 0.706 (inactive).
As to `COc1ccc(COC(=O)NN=C2C[C@@H](O)[C@@H](O)[C@@H]3[C@@H]4C(=O)N(c5ccc(F)cc5F)C(=O)[C@@H]4CC[C@@H]23)cc1`, the composite z-score was -1.42 in assay [1]; -0.524 in assay [5]; 0.0215 in assay [7]; -0.0901 in assay [8]; 0.14 in assay [9]; -0.117 in assay [10]. For the same compound, the z-score in assay [2] was 0.935 (inactive); in assay [3] it was -0.423 (inactive); in assay [4], 0.0088 (inactive); in [6], 0.488 (inactive).
Regarding `COCCCNC(=O)[C@@]1(CCS(=O)(=O)c2ccccc2)N=C(c2ccc(OCCCO)cc2)O[C@H]1c1ccccc1`, the composite z-score was 1.38 in assay [1]; 3.43 in [5]; 0.888 in assay [7]; 0.0483 in assay [8]; -0.0936 in [9]; 0.592 in [10]. Further, the z-score in assay [2] was -0.67 (inactive); in assay [3], -0.692 (inactive); in assay [4] it was -0.757 (inactive); in assay [6] it was 2.54 (inactive).
In the case of `COCCOC(=O)N1C(=O)[C@@]2(c3cc(C#CCNC(N)=O)ccc31)[C@H](c1ccc(O)cc1)N1[C@H](c3ccccc3)[C@H](c3ccccc3)OC(=O)[C@H]1[C@@H]2C(=O)N1CCCCCCC1`, the composite z-score in assay [1] came out at 1.55; in assay [5], 0.859; in assay [7], 0.354; in assay [8] it was 1.28; in [9], 1.08; in assay [10], 0.0396. Moreover, the z-score in assay [2] is 1.2 (inactive); in assay [3], 0.159 (inactive); in [4] it was 1.27 (inactive); in assay [6], 0.576 (inactive).
For `COc1ccc([Si](C)(C)[C@@H]2[C@@H](CCO)O[C@]3(C(=O)N(Cc4ccc(NC(C)=O)cc4)c4ccccc43)[C@H]2C)cc1`, the composite z-score in [1] stood at 1.55; in assay [5], 2.7; in assay [7] it was 0.0325; in assay [8], 1.48; in assay [9], 0.949; in assay [10], 0.492. Moreover, the z-score in assay [2] is 2.99 (inactive); in assay [3] it was 0.282 (inactive); in [4], 34.6 (active); in assay [6], 1.44 (inactive).
With `CCOC(=O)CCN1C(=O)[C@H]2[C@H]3[C@H](O)[C@H](O)CC(=O)[C@H]3CC[C@H]2C1=O`, the composite z-score in [1] is 0.0774; in [5], 0.35; in assay [7] it was -0.225; in [8] it was 0.387; in assay [9], 0.295; in assay [10], -0.0381. Besides, the z-score was 0.184 (inactive) in assay [2], -0.373 (inactive) in [3], 0.341 (inactive) in assay [4] and 0.355 (inactive) in assay [6].
With `C[C@@H]1C=CCC(=O)OC[C@H](C)C(=O)OC[C@H]2O[C@H]1C=C[C@H]2O`, the composite z-score in assay [1] was 0.047; in [5] it was 0.429; in assay [7], -0.18; in [8], 1.31; in assay [9], 0.272; in assay [10], -0.0039. Further, the z-score was 1.1 (inactive) in [2], -2.02 (inactive) in assay [3], 0.614 (inactive) in [4] and 0.0861 (inactive) in assay [6].
In the case of `COC(=O)C1=C(C)[C@@H](O)[C@@H](C)[C@H](c2c(OC)c(OC)c(C)c(OC)c2OC)O1`, the composite z-score in assay [1] was -0.462; in [5], -0.166; in [7] it was -0.142; in [8], 0.461; in assay [9] it was 0.105; in [10], -0.106. Further, the z-score in assay [2] was 0.645 (inactive); in [3], 0.629 (inactive); in assay [4], -0.22 (inactive); in assay [6] it was 0.164 (inactive).
For `CO[C@@H]1COC(=O)CCC[C@@H](C)[C@H](OC)COC(=O)[C@H](Cc2ccccc2)NC(=O)CC=C[C@H]1C`, the composite z-score is -0.256 in assay [1]; -2.01 in [5]; -0.178 in assay [7]; 0.76 in [8]; -1.25 in assay [9]; -0.127 in assay [10]. For the same compound, the z-score was 0.449 (inactive) in assay [2], -0.529 (inactive) in assay [3], -0.341 (inactive) in [4] and 0.0728 (inactive) in [6].

(Values after PubChem BioAssay.)
